{"source": "PubChem BioAssay (NCI)", "note": "Compounds without any hit were thinned out: in the full panel of roughly 83,000, 20% have a hit.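 Plates (96-well) were seeded with cells, treated with compound at one concentration, and incubated for 48 hours before percent growth was determined.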 A number with no mark means an inactive call. Calls of active or inactive are those of the source. The calls were made as follows: active = growth percent below 10; inactive = the rest.", "data": [{"test_system": "HL-60(TB) leukemia", "assay": "NCI-60 one-dose screen, 48 h (100 = growth as untreated, 0 = no growth, -100 = all killed)", "details": "10 µM unless noted", "values": [{"molecule": "BrCCCc1n(Cc2ccc3ccccc3c2)c2ccccc2[n+]1Cc1ccc2ccccc2c1", "growth": "-54.9% (active)"}, {"molecule": "C=C(CNCCc1ccc(O)cc1)[C@@H]1CC[C@]2(CO)CC[C@]3(C)[C@H](CC[C@@H]4[C@@]5(C)CCC(NCCc6ccc(O)cc6)C(C)(C)[C@@H]5CC[C@]43C)[C@@H]12", "note": "(stereo not given in full)", "growth": "-65.2% (active)"}, {"molecule": "COc1cc2c(cc1OC)C(Sc1ccc(SC)cc1)c1c(nc(N)c(C#N)c1N)O2", "note": "(stereo not given)", "growth": "-52.9% (active)"}, {"molecule": "COc1ccc(NC(=O)c2cc(NCc3cc(O)ccc3O)ccc2O)cc1", "growth": "43.8%"}, {"molecule": "Nc1ccc2c(c1)Cc1cc(NC(=O)C(F)(F)F)ccc1-2", "growth": "98.4%"}, {"molecule": "Cc1c(NCc2nnc3n(Cc4ccccc4)c(=O)c4c5c(sc4n23)CCCC5)c(=O)n(-c2ccccc2)n1C", "growth": "80%"}, {"molecule": "Cc1oc2c(c1C(=O)N1CC[C@@H](N)C1)C(=O)c1c(c(O)c3ccccc3c1O)C2=O", "growth": "-22.8% (active)"}, {"molecule": "O=C1c2ccccc2C(=O)c2c(N=Nc3[nH]c(=S)[nH]c3O)cccc21", "growth": "-32.1% (active)"}, {"molecule": "COS(=O)(=O)c1ccc(Br)cc1", "growth": "122%"}, {"molecule": "CN1C(=O)N(C)[C@H]2NC(NN)=N[C@H]21", "growth": "102%"}, {"molecule": "Nc1c(CNCc2nnn(Cc3ccccc3)c2N)nnn1Cc1ccccc1", "growth": "103%"}, {"molecule": "Nc1ccc2c(c1)Cc1cc(N)c(N)cc1-2", "growth": "78.1%"}, {"molecule": "O=C(N=Nc1c(O)[nH]c2ccccc12)Nc1ccc(Br)cc1", "growth": "70.2%"}, {"molecule": "COc1ccc2c(c1)N(CCO)C1=C(C(=O)OC1)C2c1cccc(F)c1", "note": "(stereo not given)", "growth": "-22.7% (active)"}, {"molecule": "Oc1ccccc1-c1nnc(Cn2c(Cc3cccc4ccccc34)nc3ccccc32)o1", "growth": "96%"}, {"molecule": "COc1cc(-c2nc3ccccc3o2)cc(CN2CCCCC2)c1O", "growth": "11.9%"}, {"molecule": "CCN(CC)c1ccc(C(=O)c2ccc(N(CC)CC)cc2)cc1", "growth": "9.59% (active)"}, {"molecule": "Fc1cccc(-c2ccc3c(c2)C2(CCNCC2)CN3)c1", "growth": "108%"}, {"molecule": "NCCOc1ncccc1/C=C1\\c2ccccc2-c2ccc(C(F)F)cc21", "growth": "-3.26% (active)"}, {"molecule": "CCN(Cc1ccc(Cl)c(Cl)c1)c1ccc2nc(N)nc(N)c2c1C", "growth": "-79.5% (active)"}, {"molecule": "COc1cc(Cl)cc(-c2nn(-c3cccc(NC(=O)Nc4ccc(Cl)c(C(F)(F)F)c4)c3)cc2-c2ccncc2)c1", "growth": "-9.59% (active)"}, {"molecule": "COc1ccc2[nH]c(C(=O)OCc3ccc4cccc(O)c4n3)cc2c1", "growth": "-36.8% (active)"}, {"molecule": "CCN(CC)CCN1C(=O)c2c(c(C)c3c(oc4ccc(OC)cc43)c2C)C1=O", "growth": "93.3%"}, {"molecule": "COc1cc(/C=C/C(=O)Nc2cccnc2Nc2ccc(F)cc2)cc(OC)c1OC", "growth": "107%"}, {"molecule": "O=c1n(CC2CO2)c(=O)n(CC2CO2)c(=O)n1CC1CO1", "note": "(stereo not given)", "growth": "20.4%"}, {"molecule": "CN(C)CCn1c(=O)c2ccccc2n2nc3ccccc3c12", "growth": "70.3%"}, {"molecule": "CN(C)CCC(=O)c1ccc([N+](=O)[O-])cc1", "growth": "114%"}, {"molecule": "CN(Cc1cnc2nc(N)nc(N)c2n1)c1c(Cl)cc(C(=O)NC(CCC(=O)O)C(=O)O)cc1Cl", "note": "(stereo not given)", "growth": "18.6%"}, {"molecule": "COc1cc(NC(C)CCCN2C(=O)c3ccccc3C2=O)c2nc(C)ccc2c1OC", "note": "(stereo not given)", "growth": "69.6%"}, {"molecule": "COc1cc2c(cc1-c1c(C)noc1C)ncc1nc(-c3ccccn3)n([C@H](C)COC(F)F)c12", "growth": "33.6%"}, {"molecule": "COc1ccc(/C(Cl)=N/N=C(\\Cl)c2cc(OC)c(OC)c(OC)c2)cc1OC(C)=O", "growth": "81.2%"}, {"molecule": "COc1cc(C(=O)C(=O)c2cc(OC)c(O)c(OC)c2)cc(OC)c1O", "growth": "99.7%"}, {"molecule": "COc1ccc(C2CC(c3cccc(Nc4ccncc4)c3)=NN2c2cc(Cl)cc(Cl)c2)cc1", "note": "(stereo not given)", "growth": "4.35% (active)"}, {"molecule": "CCCCCCc1nc2nc(Cl)c(Cl)nc2[nH]1", "growth": "39.6%"}, {"molecule": "CCN1C(=O)N(CC)C2C1NN=c1s/c(=C3\\C(=O)Nc4ccccc43)c(=O)n12", "note": "(stereo not given)", "growth": "-25% (active)"}, {"molecule": "O=C(CCN1CCCC1)Nc1ccc2c(Nc3ccc(F)cc3)c3ccccc3nc2c1", "growth": "-54.9% (active)"}, {"molecule": "CCc1ccccc1NC(=O)c1sc2nc3c(cc2c1N)CCCC3", "growth": "2.66% (active)"}, {"molecule": "CC(C)=CCC/C(C)=C/CC/C(C)=C/CC/C=C(\\C)CC/C=C(\\C)CCC(=O)Nc1ccn(C2OC(CO)C(O)C2(F)F)c(=O)n1", "note": "(stereo not given)", "growth": "-21.3% (active)"}, {"molecule": "CCN(CC)CCNC(Cc1ccccc1)c1ccc(OCc2ccccc2)cc1", "note": "(stereo not given)", "growth": "46.8%"}, {"molecule": "S=c1ssnc1-c1cc2ccccc2o1", "growth": "78%"}]}]}
